Source: PubChem BioAssay (Tox21)
Inconclusive results are not listed. Calls of active or inactive are those of the source. The call rests on the fitted dose curve; in most records, active means well fitted curve in the direction sought with a large enough effect in the repeat runs; inconclusive means weak or mixed curves; inactive means no such curve, though single readings can be large; an effect the other way counts as inactive or inconclusive.

Experiments:
[1] = Caspase-3/7 induction in CHO-K1 cells by small molecules, qHTS assay (AID 1346980); further: nearly all actives have a fitted effect of over 15% in size
Procedure, shortened: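 Luminescent Caspase-Glo 3/7 read (30min, room temperature) quantified apoptosis induction. Cells were wild-type CHO-K1, treated with compound for 17hr at 37 C and 5% CO2.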

[2] = Caspase-3/7 induction in HepG2 cells by small molecules, qHTS cell viability counter screen (AID 1346981); further: nearly all actives have a fitted effect of over 30% in size; further: potency means the concentration at half of the fitted maximal effect
Procedure, shortened: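 Viability determined by CellTiter-Fluor fluorescence in HepG2 wells also used for the luminescent Caspase-Glo 3/7 read. Compounds were present for 16 hr at 37 C, 5% CO2 before reagent addition.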

[3] = target: Nuclear receptor subfamily 1 group I member 2 (Homo sapiens) (UniProt O75469); assay: Human pregnane X receptor (PXR) small molecule agonists, qHTS assay (AID 1346982); further: nearly all actives have a fitted effect of over 35% in size; further: potency means the concentration at half of the fitted maximal effect
Procedure, shortened: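 Compound-induced hPXR transactivation of a CYP3A4 luciferase reporter was scored in HepG2 PXR-Luc cells over 24 hr at 37 C, 5% CO2, by luminescence.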

[4] = target: Cytochrome P450 2C19 (Homo sapiens) (UniProt P33261); assay: Cytochrome P450 Family 2 Subfamily C Member 19 (CYP2C19) small molecule antagonists: luciferase reporter qHTS assay (AID 1671197); further: nearly all actives have a fitted effect of over 65% in size; further: potency means the concentration at half of the fitted maximal effect
Procedure, shortened: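 Light output is proportional to CYP2C19 activity: proluciferin substrate is converted to luciferin, then detected by a luciferin detection reagent that also stops the 1 h, 37C NADPH-driven reaction. Ketoconazole serves as positive control.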

[5] = target: Cytochrome P450 2C9 (Homo sapiens) (UniProt P11712); assay: Cytochrome P450 Family 2 Subfamily C Member 9 (CYP2C9) small molecule antagonists: luciferase reporter qHTS assay (AID 1671198); further: nearly all actives have a fitted effect of over 50% in size; further: potency means the concentration at half of the fitted maximal effect
Procedure, shortened: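 Enzyme-substrate mix preincubated with compound 10 min at room temperature; reaction started with NADPH regeneration solution, 1 h 37C. Luminescent luciferin product read after 20 min detection reagent.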

[6] = target: Cytochrome P450 1A2 (Homo sapiens) (UniProt P05177); assay: Cytochrome P450 Family 1 Subfamily A Member 2 (CYP1A2) small molecule antagonists: luciferase reporter qHTS assay (AID 1671199); further: nearly all actives have a fitted effect of over 50% in size; further: potency means the concentration at half of the fitted maximal effect
Procedure, shortened: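 Enzymatic CYP1A2 assay, human, luminescent: 10 min compound–enzyme–substrate preincubation, 1 h NADPH-dependent turnover, 20 min detection step, room temperature throughout. Reduced light indicates lower CYP1A2 activity.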

[7] = target: Voltage-gated inwardly rectifying potassium channel KCNH2 (Homo sapiens) (UniProt Q12809); assay: Human Ether-a-go-go-Related Gene (hERG) channel small molecule antagonists: fluorescence cell-based qHTS assay (AID 1671200); further: nearly all actives have a fitted effect of over 50% in size; further: potency means the concentration at half of the fitted maximal effect
Procedure, shortened: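 Quantitative HTS in hERG-U2OS cells: thallium entry through the channel reports activity, read as continuous 480/540 nm fluorescence over 2 min after stimulus addition.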

[8] = target: Cytochrome P450 3A4 (Homo sapiens) (UniProt P08684); assay: Cytochrome P450 Family 3 Subfamily A Member 4 (CYP3A4) small molecule antagonists: luciferase reporter qHTS assay (AID 1671201); further: series mostly up to about 120 µM; nearly all actives have a fitted effect of over 50% in size
Procedure, shortened: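 Inhibition of CYP3A4 is measured as loss of light: the enzyme converts a proluciferin substrate to luciferin, detected luminescently. Reaction ran 1 h at room temperature with NADPH regeneration after a 10 min compound preincubation.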

[9] = target: Cytochrome P450 2D6 (Homo sapiens) (UniProt P10635); assay: Cytochrome P450 Family 2 Subfamily D Member 6 (CYP2D6) small molecule antagonists: luciferase reporter qHTS assay (AID 1671196); further: nearly all actives have a fitted effect of over 50% in size; further: potency means the concentration at half of the fitted maximal effect
Procedure, shortened: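 Each well received CYP2D6 with its proluciferin substrate and chemical, sat 10 min, then got NADPH regeneration solution for 1 h at room temperature. Luminescence in RLU served as the activity measure.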

[10] = target: Nuclear receptor subfamily 1 group I member 2 (Rattus norvegicus) (UniProt Q9R1A7); assay: Rat pregnane X receptor (rPXR) activation by small molecules, qHTS assay (AID 1346983); details: rPXR luciferase reporter cells, One-Glo luminescence, 24 h; max activation: active compounds read high; further: nearly all actives have a fitted effect of over 20% in size
Procedure, shortened: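 Luminescent readout (One-Glo luciferase, 30 min room temperature) followed 24 hr compound treatment at 37 C of rPXR cells plated 2,000 per well and preincubated 5hr; qHTS format with compounds delivered in DMSO.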

[11] = target: Nuclear receptor subfamily 1 group I member 2 (Homo sapiens) (UniProt O75469); assay: CYP3A4 induction through human pregnane X receptor (PXR) by small molecules, qHTS assay (AID 1346984); further: nearly all actives have a fitted effect of over 40% in size
Procedure, shortened: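 Readings come from a luciferase reporter: DPX-2 cells, which are HepG2 cotransfected with PXR and a CYP3A4-promoter construct, were exposed to test compounds for 24 h at 37C before One-Glo detection.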

[12] = target: Nuclear receptor subfamily 1 group I member 2 (Homo sapiens) (UniProt O75469); assay: Human pregnane X receptor (PXR) activation by small molecules, qHTS assay (AID 1346985); further: nearly all actives have a fitted effect of over 40% in size
Procedure, shortened: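 DPX-2 cells (HepG2 co-transfected with a PXR response element and a CYP3A4-promoter luciferase construct) were seeded at 2,000 per well, rested 5 hr at 37C, then exposed to DMSO-dissolved compounds for 24 hr. Activation was read as luciferase luminescence.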
On the % scale 0 is the no-effect control and ±100 the full control effect.

Sequence of Nuclear receptor subfamily 1 group I member 2 (Rattus norvegicus) (Q9R1A7 whole entry, looked up): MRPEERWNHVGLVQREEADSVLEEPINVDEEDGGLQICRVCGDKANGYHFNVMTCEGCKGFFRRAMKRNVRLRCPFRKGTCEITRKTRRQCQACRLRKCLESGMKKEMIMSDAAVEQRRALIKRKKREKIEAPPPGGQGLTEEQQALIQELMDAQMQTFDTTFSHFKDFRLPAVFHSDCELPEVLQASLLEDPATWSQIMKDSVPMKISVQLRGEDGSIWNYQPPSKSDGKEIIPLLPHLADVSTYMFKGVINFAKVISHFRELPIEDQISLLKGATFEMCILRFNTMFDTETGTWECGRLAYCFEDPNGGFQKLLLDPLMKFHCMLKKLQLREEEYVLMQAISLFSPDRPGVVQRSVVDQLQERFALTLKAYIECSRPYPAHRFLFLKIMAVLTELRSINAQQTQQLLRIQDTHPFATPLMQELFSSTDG
Sequence of Cytochrome P450 2C9 (Homo sapiens) (P11712 whole entry, looked up): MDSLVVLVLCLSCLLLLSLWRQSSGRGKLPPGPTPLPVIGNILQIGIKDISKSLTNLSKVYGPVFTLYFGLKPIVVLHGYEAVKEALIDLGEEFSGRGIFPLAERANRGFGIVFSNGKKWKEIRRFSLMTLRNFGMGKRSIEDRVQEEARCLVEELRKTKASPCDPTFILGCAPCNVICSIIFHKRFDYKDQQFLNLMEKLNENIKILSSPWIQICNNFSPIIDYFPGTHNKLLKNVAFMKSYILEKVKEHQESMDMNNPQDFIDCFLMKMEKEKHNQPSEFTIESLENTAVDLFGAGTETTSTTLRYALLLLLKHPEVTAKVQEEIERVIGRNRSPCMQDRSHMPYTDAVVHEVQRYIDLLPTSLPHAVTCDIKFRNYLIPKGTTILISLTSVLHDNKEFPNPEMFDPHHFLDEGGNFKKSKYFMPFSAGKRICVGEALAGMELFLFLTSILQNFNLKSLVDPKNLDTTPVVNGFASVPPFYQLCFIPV
Sequence of Voltage-gated inwardly rectifying potassium channel KCNH2 (Homo sapiens) (Q12809 whole entry, looked up): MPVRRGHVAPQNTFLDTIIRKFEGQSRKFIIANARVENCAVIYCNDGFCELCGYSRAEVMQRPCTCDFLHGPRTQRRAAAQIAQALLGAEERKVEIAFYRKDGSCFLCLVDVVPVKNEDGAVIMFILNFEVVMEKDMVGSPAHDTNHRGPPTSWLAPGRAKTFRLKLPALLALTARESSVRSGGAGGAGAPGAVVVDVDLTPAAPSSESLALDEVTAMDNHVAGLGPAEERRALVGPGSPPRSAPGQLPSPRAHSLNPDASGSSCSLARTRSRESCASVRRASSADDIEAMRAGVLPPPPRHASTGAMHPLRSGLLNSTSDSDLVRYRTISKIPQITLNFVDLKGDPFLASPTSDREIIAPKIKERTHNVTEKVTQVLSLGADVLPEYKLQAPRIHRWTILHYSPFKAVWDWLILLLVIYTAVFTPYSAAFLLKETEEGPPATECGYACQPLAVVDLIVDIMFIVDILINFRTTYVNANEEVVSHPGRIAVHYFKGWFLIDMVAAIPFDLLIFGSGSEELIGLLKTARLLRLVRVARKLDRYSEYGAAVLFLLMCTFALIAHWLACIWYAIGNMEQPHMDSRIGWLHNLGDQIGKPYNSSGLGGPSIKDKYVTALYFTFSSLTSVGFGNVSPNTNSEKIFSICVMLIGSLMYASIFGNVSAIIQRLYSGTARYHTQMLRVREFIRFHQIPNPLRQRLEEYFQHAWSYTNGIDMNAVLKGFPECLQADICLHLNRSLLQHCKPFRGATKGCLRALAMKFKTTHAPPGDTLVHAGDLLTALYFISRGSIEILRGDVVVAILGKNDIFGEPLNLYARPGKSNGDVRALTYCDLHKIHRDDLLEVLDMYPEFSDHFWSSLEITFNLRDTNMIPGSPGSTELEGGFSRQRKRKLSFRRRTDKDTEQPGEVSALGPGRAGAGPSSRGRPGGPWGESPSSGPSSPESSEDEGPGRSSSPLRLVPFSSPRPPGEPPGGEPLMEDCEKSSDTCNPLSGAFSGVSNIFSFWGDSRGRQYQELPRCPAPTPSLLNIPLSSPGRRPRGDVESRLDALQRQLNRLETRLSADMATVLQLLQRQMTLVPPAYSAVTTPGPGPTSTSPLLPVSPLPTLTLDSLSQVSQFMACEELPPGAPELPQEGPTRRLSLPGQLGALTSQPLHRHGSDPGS
Sequence of Cytochrome P450 2C19 (Homo sapiens) (P33261 whole entry, looked up): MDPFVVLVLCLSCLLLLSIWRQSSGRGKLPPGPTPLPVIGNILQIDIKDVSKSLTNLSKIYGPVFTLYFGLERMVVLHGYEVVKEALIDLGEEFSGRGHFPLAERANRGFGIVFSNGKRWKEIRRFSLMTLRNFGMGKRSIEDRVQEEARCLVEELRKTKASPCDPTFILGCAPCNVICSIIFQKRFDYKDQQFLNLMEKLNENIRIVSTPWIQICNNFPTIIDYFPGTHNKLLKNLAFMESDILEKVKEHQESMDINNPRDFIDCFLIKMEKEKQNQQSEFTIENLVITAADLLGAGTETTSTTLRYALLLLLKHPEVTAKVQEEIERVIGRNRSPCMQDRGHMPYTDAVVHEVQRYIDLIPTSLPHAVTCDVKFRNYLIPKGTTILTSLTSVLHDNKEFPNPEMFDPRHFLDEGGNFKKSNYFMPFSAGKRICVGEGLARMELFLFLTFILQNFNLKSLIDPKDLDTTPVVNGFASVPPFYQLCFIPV
Sequence of Cytochrome P450 1A2 (Homo sapiens) (P05177 whole entry, looked up): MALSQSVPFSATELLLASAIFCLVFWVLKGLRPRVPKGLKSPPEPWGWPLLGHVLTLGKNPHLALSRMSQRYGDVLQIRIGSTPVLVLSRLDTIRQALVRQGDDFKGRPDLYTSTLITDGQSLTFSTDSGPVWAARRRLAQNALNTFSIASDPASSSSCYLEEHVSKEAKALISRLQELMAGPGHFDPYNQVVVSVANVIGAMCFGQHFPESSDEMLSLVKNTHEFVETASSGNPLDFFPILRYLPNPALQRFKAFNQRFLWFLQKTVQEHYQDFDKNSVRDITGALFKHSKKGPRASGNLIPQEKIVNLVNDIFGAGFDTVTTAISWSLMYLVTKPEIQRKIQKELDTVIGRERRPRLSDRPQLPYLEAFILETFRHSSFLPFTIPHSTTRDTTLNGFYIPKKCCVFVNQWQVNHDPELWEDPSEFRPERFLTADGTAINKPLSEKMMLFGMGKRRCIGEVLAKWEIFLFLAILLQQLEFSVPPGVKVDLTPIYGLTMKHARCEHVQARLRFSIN
Sequence of Nuclear receptor subfamily 1 group I member 2 (Homo sapiens) (O75469 whole entry, looked up): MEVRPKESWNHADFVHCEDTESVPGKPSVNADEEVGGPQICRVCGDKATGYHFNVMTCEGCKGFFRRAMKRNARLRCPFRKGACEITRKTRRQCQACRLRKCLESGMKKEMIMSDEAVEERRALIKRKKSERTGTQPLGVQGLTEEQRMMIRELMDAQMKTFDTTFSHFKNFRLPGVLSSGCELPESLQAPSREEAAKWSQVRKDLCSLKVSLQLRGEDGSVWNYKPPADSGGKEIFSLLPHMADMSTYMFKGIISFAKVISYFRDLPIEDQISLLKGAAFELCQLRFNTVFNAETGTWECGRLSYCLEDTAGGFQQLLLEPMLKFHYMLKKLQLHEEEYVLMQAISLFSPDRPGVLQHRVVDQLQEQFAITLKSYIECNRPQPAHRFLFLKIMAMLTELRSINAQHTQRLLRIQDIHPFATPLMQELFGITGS
Sequence of Cytochrome P450 2D6 (Homo sapiens) (P10635 whole entry, looked up): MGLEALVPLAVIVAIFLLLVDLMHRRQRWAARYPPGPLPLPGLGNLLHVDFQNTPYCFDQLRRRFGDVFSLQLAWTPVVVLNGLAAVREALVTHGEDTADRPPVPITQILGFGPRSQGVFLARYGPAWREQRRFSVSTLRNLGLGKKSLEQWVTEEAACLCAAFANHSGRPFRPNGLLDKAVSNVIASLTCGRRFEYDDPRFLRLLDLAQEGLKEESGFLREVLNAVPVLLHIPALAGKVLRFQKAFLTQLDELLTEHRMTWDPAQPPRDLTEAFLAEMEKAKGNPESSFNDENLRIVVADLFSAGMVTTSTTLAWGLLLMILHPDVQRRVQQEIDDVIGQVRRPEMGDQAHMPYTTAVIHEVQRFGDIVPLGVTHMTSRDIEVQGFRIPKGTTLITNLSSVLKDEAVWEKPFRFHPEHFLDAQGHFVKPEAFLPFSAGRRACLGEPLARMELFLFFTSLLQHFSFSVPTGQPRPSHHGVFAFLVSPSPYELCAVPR
Sequence of Cytochrome P450 3A4 (Homo sapiens) (P08684 whole entry, looked up): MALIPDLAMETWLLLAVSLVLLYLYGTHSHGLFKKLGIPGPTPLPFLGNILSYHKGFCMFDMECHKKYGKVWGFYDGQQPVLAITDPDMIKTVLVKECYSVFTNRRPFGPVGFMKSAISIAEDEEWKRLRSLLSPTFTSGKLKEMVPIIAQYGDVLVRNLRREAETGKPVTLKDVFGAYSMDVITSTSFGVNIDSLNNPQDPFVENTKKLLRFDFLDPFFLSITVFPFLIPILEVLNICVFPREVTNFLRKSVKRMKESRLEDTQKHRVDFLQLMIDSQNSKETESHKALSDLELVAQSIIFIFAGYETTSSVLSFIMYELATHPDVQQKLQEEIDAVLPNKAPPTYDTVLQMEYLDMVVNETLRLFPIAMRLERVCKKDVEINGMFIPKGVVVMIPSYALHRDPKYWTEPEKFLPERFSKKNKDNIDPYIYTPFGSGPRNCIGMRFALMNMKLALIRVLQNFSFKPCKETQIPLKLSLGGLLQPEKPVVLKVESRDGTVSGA

O=C(CC(=O)c1ccccc1)c1ccccc1
inactive: Potency [1] | Potency [2] | Potency [7] | Potency [8]
active: Potency [3] 65.7 µM | Potency [4] 24.1 µM | Potency [5] 38.2 µM | Potency [6] 3.82 µM

CC(=O)SCc1ccco1
inactive: Potency [1] | Potency [2] | Potency [3] | Potency [9] | Potency [6] | Potency [7]

Cc1ccc2c(ccc3ccccc32)c1
inactive: Potency [1] | Potency [2] | Potency [7] | Potency [8]
active: Potency [3] 54.6 µM | Potency [4] 35.7 µM | Potency [5] 35.7 µM | Potency [6] 3.18 µM

CN(c1nccc(=O)[nH]1)C1CCN(c2nc3ccccc3n2Cc2ccc(F)cc2)CC1
active: Potency [9] 12.3 µM | Potency [7] 2.39 µM
inactive: Potency [1] | Potency [2] | max activation [10] -3.1% | Potency [11] | Potency [12] | Potency [4]

CN1CCN(C2=Nc3cc(Cl)ccc3Nc3ccccc32)CC1
active: Potency [2] 23.7 µM
inactive: Potency [1] | Potency [3] | Potency [4] | Potency [6]

CNCC[C@@H](Oc1ccccc1C)c1ccccc1
inactive: Potency [1] | Potency [2] | Potency [3] | Potency [8]

COc1ccc([C@@H]2Sc3ccccc3N(CCN(C)C)C(=O)[C@@H]2OC(C)=O)cc1
inactive: Potency [1] | Potency [2] | max activation [10] -0.277% | Potency [4] | Potency [5] | Potency [6]

Cc1cc(C)c(S(=O)(=O)O)cc1N=Nc1cc(S(=O)(=O)O)c2ccccc2c1O
inactive: Potency [1] | Potency [3] | Potency [7] | Potency [8]
active: Potency [2] 34.4 µM | Potency [5] 63.3 µM

OCCC1CCCCN1 (stereo unspecified)
inactive: Potency [1] | Potency [2] | Potency [3] | Potency [4] | Potency [5] | Potency [6] | Potency [7] | Potency [8]

CCCCOc1cc(C(=O)OCCN(CC)CC)ccc1N
inactive: Potency [1] | Potency [2] | max activation [10] -4.73% | Potency [8]

CCC(=O)OC(C)(C)C1CC=C(C)CC1 (stereo unspecified)
inactive: Potency [1] | Potency [2] | Potency [3] | Potency [7]

ClC(Cl)(Cl)c1ccc(C(Cl)(Cl)Cl)cc1
active: Potency [5] 39.5 µM | Potency [6] 4.98 µM | Potency [7] 6.85 µM
inactive: Potency [1] | Potency [2] | Potency [3] | Potency [8]

CC1=CC(=O)/C(=C(/C)O)C(=O)O1
inactive: Potency [1] | Potency [2] | Potency [3] | Potency [9] | Potency [7] | Potency [8]
active: Potency [5] 63.3 µM

C1=Cc2ccccc2C1
inactive: Potency [1] | Potency [2] | Potency [3] | Potency [7] | Potency [8]
active: Potency [4] 39.9 µM

O=C(O)/C=C/c1cnc[nH]1
active: Potency [4] 79.8 µM
inactive: Potency [1] | Potency [2] | Potency [3] | Potency [7] | Potency [8]

OC(CCN1CCCCC1)(c1ccccc1)C1CCCCC1 (stereo unspecified)
active: Potency [9] 0.977 µM
inactive: Potency [1] | Potency [2] | max activation [10] -2.68% | Potency [11] | Potency [12] | Potency [5] | Potency [6]
